An excerpt weighted towards active compounds, which were near 1.1% of everything screened.
gsp agonist: gsp mutant agonism | Potency, µM (doses to about 76.9 µM), for the others: at the top dose activation (cAMP increase), most hits filed as activators | gsp mutant cells, cAMP HTRF, 30 min | 340,000 compounds, 0.13% hits | AID 624287; active means well fitted activation curve with a large enough effect; inconclusive means small, poorly fitted or top-dose-only effect, or another doubt; inactive means no such curve, though single readings can be large or run the other way; cell line not stated here;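 further: phosphodiesterase inhibitor Ro 20-1724 added with compounds to block cAMP breakdown; potency means the concentration at half of the fitted maximal effect; nearly all actives have a fitted effect of over 60% in size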
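Cells stably selected in G418 were plated at 2000/well, grown 16-24 hr, then given compounds in DMSO with the PDE inhibitor […] (300 uM solution added) for 30 min at 37C; cAMP was read by HTRF.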
RXFP1 ag: RXFP1 (human) receptor agonism. Potency, µM (titrated, usually from 57.5 µM), for the others: at the highest dose activation, actives largely listed as activators. HEK293T-RXFP1 cAMP TR-FRET, 30 min; response scale: percent of porcine relaxin response, buffer zero. 370,000 compounds, 0.3% hits; further: potency means the concentration at half of the fitted maximal effect; on the % scale 0 is the no-effect control and ±100 the full control effect; nearly all actives have a fitted effect of over 60% in size
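Agonist response is measured as cAMP accumulation in an RXFP1-transfected HEK293T line under PDE4 inhibition. Values are scaled between buffer-only and 29 nM porcine relaxin, and EC50s come from standard Hill equation fits.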
RXFP1 antag: antagonists of human relaxin receptor RXFP1; HEK293-RXFP1, relaxin-stimulated cAMP HTRF, 30 min; active compounds read low; AID 1259400; activity change, negative = inhibition, % at 57.5 µM; 350,000 compounds, 0.59% hits; Q9HBX9;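 active means activity change of -60% or lower, but not beyond a set lower limit; inconclusive means change between -60% and -40%, or beyond the set limit; inactive means change above -40%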; further: on the % scale 0 is the no-effect control and ±100 the full control effect
ASM inhibitor: blocks human secretory acid sphingomyelinase; P17405; placental ASM, HMU-PC fluorogenic substrate, 60 min; Potency, µM (titrated, usually from 57.5 µM), inactives show top-dose activity change, negative = inhibition, usual class: inhibitors; 340,000 compounds, 0.006% hits; further: potency means the concentration at half of the fitted maximal effect
Target sequence (P17405 47-631 limits assumed): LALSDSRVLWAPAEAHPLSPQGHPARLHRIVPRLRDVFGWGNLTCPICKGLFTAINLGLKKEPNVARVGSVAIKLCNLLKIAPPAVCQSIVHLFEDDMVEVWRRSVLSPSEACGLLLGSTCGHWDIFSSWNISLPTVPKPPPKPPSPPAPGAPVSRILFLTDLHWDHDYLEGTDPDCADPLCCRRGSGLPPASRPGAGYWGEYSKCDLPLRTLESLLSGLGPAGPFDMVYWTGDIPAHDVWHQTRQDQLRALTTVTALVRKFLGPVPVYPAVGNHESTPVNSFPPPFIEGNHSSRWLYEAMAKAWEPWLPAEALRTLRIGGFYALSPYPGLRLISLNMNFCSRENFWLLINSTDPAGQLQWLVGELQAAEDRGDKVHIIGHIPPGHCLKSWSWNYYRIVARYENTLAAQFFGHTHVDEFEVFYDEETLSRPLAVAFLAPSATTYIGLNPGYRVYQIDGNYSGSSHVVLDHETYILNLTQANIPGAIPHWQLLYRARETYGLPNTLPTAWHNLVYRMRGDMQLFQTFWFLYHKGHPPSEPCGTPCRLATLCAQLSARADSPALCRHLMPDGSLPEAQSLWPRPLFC
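Human placenta-derived ASM enzyme was preincubated with compound for 10 minutes at room temperature, then given fluorogenic substrate HMU-PC0 (9 uM final) for 60 minutes at 37 °C; a pH 10 stop preceded fluorescence reading at Ex 386/Em 447 nm.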
gsp antag: antagonists of gsp mutant (McCune-Albright syndrome). gsp-mutant cells, cAMP HTRF, 30 min. Potency, µM (doses to about 76.9 µM), for the others: at the top dose activity change, negative = inhibition, hits mostly inhibitors. 340,000 compounds, 0.4% hits. AID 624288; calls by dose curve; cell line not stated here;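 further: intracellular cAMP measured with PDE inhibitor Ro 20-1724 present during compound exposure; potency means the concentration at half of the fitted maximal effect; on the % scale 0 is the no-effect control and ±100 the full control effect; nearly all actives have a fitted effect of over 65% in size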
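HTRF cAMP read-out (cAMP-d2 plus anti-cAMP antibody-K in lysis buffer, 30 min RT). Before lysis, cells are exposed to compounds with […] for 30 min at 37C in DPBS containing Ca/Mg, BSA and Tween 20.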
Integrin act MD: activates integrin-mediated alleviation for muscular dystrophy | 350,000 compounds, 0.064% hits | Potency, µM (highest dose often 38.3 µM), for the others: at the top dose activation, most hits filed as activators | AID 624291 | alpha7betagal myoblasts, beta-gal FDG fluorescence, 48 h;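 further: potency means the concentration at half of the fitted maximal effect; 100% = response of the positive control SU9516; nearly all actives have a fitted effect of over 60% in size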
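Alpha7betagal+/- myoblasts (passage 13) were plated 16-24 hr, then exposed to compounds (1:260 dilution of DMSO stock) for 48 hours at 37C. After MPER lysis, β-galactosidase reporter activity was read as FDG fluorescence (ex 480/em 540) after 30 minutes.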
Starred values were filed as active, the others as inactive; i = inactive; ? = inconclusive; nt = no result given; [ ] = dose if it differs, or a comment. Unless noted, the call rests on the fitted dose curve; in most records, active means well fitted curve in the direction sought with a large enough effect; inconclusive means small, poorly fitted or top-dose-only effect, or another doubt; inactive means no such curve, though single readings can be large; an effect the other way counts as inactive or inconclusive.

SMILES	gsp agonist	RXFP1 ag	RXFP1 antag	ASM inhibitor	gsp antag	Integrin act MD
Cc1cc(C(=O)COC(=O)CNS(=O)(=O)c2ccc3ccccc3c2)c(C)n1-c1ccccc1	-9.0%	0.6%	-2.5	-3.8%	6.3%	3.4%
CCCCCCOc1ccc(C2C(=O)N(C3CCCCC3)CC(=O)N2C2CCCCC2)cc1 (centres undefined)	nt	-0.5%	-18.3	nt	nt	nt
Cc1cccc(N(C)C(=O)Cc2c(C(=O)O)[nH]c3ccccc23)c1	nt	-0.4%	2.4	nt	nt	nt
CCc1ccc(CNC(=O)C2CCN(C(=O)N3CC(CC)Oc4ccc(C)cc43)CC2)cc1 (centres undefined)	nt	-0.5%	-68.0*	nt	nt	nt
COc1ccc(C=C2C=C(C(C)(C)C)C(=O)C(C(C)(C)C)=C2)cc1OC	-1.9%	-0.2%	-88.0*	-3.0%	-8.6%	-67.1%
CCCn1c(SCC(=O)N2CC(=O)Nc3ccccc32)n[nH]c1=O	20.2%	nt	-14.5	2.8%	7.7%	-7.6%
COc1ccc(-n2c(C)cc(C(=O)COC(=O)c3ccc(O)cc3O)c2C)cc1	3.7%	-0.6%	-32.8	-11.9%	31.6µM*	-46.7%
O=C(NC1CCCCC1)c1ccc2c(c1)N(Cc1ccccc1Cl)C(=O)c1ccccc1S2	nt	-1.2%	-23.9	nt	nt	nt
S=c1[nH]nc(SCc2ccccc2)c2[nH]cnc12	14.1µM*	nt	58.8	?	?	?
O=C(COc1ccc(Br)cc1)Nc1ccc(C(=O)Nc2ccccc2C(=O)O)cc1	12.2%[15.4 µM]	-1.2%	-27.5	1.0%	-3.2%	-8.5%
CC(=O)c1c(C)[nH]c(C(=O)CN2CCN(S(=O)(=O)c3ccc(C(C)C)cc3)CC2)c1C	-13.6%	2.1%	-2.5	-5.2%	35.5µM*	-26.4%
O=C(COC(=O)c1n[nH]c2ccccc12)Nc1ccc(Cl)cc1[N+](=O)[O-]	-26.7%	2.3%	-75.3*	-22.6%	-21.1%	?
Cn1nccc1C(=O)NCc1ccc2c(c1)CCN2C(=O)c1ccc(F)cc1	nt	2.7%	-73.4*	nt	nt	nt
Nc1nonc1-n1nnc(C(=O)N/N=C/c2ccc(F)cc2)c1-c1ccc2c(c1)OCO2	30.7%	0.8%	-23.6	3.7%	-0.4%	?
Cc1cc(=O)n(CC(=O)N2CCCc3ccccc32)c2c1c(C)nn2-c1cccc(F)c1	nt	-0.7%	-6.7	nt	nt	nt
CCN(CC)S(=O)(=O)c1cccc(C(=O)Nc2cc(C)on2)c1	15.9%	-0.1%	1.5	2.7%	50.1µM*	-10.1%
CCOc1cccc(-c2c(C(=O)N/N=C(\C)c3ccccn3)nnn2-c2nonc2N)c1	-21.0%	-0.1%	1.7	-10.2%	-10.0%	-13.4%
COc1cccc(CNC(=O)c2c(C)nn(-c3cccc(C)c3)c2-n2cccc2)c1	nt	0.5%	-33.9	nt	nt	nt
CSc1nsc2nc(=O)c(/C=C3\C=Nc4ccccc43)c(N)n12	-3.9%	-3.2%	-20.4	-12.0%	31.6µM*	3.2%
Cc1ccc(C(=O)Nc2ncc([N+](=O)[O-])s2)cc1	7.4%	0.8%	-14.7	-3.0%	25.1µM*	23.5%
COc1ccc(-c2cc(C(=O)NCCc3ccc(OC)c(OC)c3)c3ccccc3n2)cc1	nt	2.3%	-1.2	nt	nt	nt
COc1ccc(OC)c(NC(=O)C2CCN(S(=O)(=O)c3ccc4c(c3)CCCC(=O)N4)CC2)c1	nt	-2.7%	nt	nt	nt	nt
CCOC(=O)/C=c1/s/c(=C/c2ccc3cc(OC)ccc3c2)c(=O)n1CC(=O)NCc1ccc2c(c1)OCO2	-0.8%	nt	-78.6*	0.5%	2.9%	-36.4%
CC(=O)c1ccc(N2CCN(C(=O)c3n[nH]c4ccccc34)CC2)cc1	-7.7%[15.4 µM]	2.5%	-7.3	5.0%	11.2µM*	8.4%
CC1CCN(S(=O)(=O)c2nnc(NC(=O)c3cccc([N+](=O)[O-])c3)s2)CC1	42.5%	-1.1%	-7.1	-0.8%	?	6.2%
SMILES	gsp agonist	RXFP1 ag	RXFP1 antag	ASM inhibitor	gsp antag	Integrin act MD
CC(C)(C)C(=O)N1CCN(c2ccc(NC(=O)c3ccco3)cc2)CC1	-6.0%	0.6%	-82.8*	-0.8%	-8.3%	-5.2%
Brc1ccc(-c2ccc(CNCCSc3nnnn3-c3ccccc3)o2)cc1	nt	14.1µM*	6.0	nt	nt	nt
Cc1ccc(NC(=O)C2COc3ccccc3O2)cc1 (centres undefined)	-44.9%	0.9%	13.2	-0.4%	-2.2%	-10.3%
O=C(Cc1ccc(F)cc1)Nc1nc(-c2ccc(F)c(F)c2)cs1	-1.3%	0.4%	-88.0*	-7.7%	?	23.2%
Nc1nonc1-n1nnc(C(=O)N/N=C/c2cccnc2)c1-c1cccs1	-40.9%	0.9%	8.4	1.4%	0.9%	28.4%
CCC1(C)Cc2c(sc3c2c2ncnn2c2nnc(SCC(=O)NCc4ccco4)n32)CO1 (centres undefined)	2.82µM*	?	9.7	-9.5%	-0.9%[15.4 µM]	-24.6%
CN(CC1(C)CCCO1)S(=O)(=O)c1ccc(Cl)c(S(N)(=O)=O)c1 (centres undefined)	nt	nt	15.1	nt	nt	nt
O=C(CN1C(=O)C2CC=CCC2C1=O)Nc1nc(-c2ccc(F)cc2)cs1 (centres undefined)	19.8%	0.6%	-83.9*	-2.9%	-28.2%	-0.2%
COC(=O)c1sc(NC(=S)NC(=O)c2ccccc2F)nc1C	?	35.5µM*	-4.1	-2.7%	-6.3%	?
CC1CCCN(c2ncnc3c2nnn3C)C1 (centres undefined)	nt	12.6%	-2.7	nt	nt	nt
Cc1ccc(C2C(C(=O)c3cccs3)=C(O)C(=O)N2c2nnc(C)s2)cc1 (centres undefined)	2.9%[15.4 µM]	20µM*	-0.6	9.5%	-8.3%	23.7%
Cc1cc(C)c(NC(=O)COC(=O)c2cccc3c2C(=O)c2ccccc2C3=O)c(C)c1	-57.4%	0.4%	4.3	-21.2%	-5.7%	-36.1%
O=C(Oc1ccc2c(c1)OCC2=O)c1ccc(Cl)cc1	-20.7%[15.4 µM]	0.5%	-60.2*	-0.4%	5.4%	-11.2%
Cc1cc(C(=O)N2CCCC(C(=O)c3ccc(Oc4ccccc4)cc3)C2)n[nH]1 (centres undefined)	-10.2%	2.1%	-85.0*	-8.5%	35.5µM*	-1.6%
Cc1cc(/C=C2\SC(=S)NC2=O)c(C)[nH]1	-5.2%	0.7%	-111.0*	-5.5%	-25.2%	-1.7%
COc1cc(OC)cc(-c2nc3nc(C)c(CCC(=O)Nc4ccc(F)cc4F)c(C)n3n2)c1	nt	-1.3%	nt	nt	nt	nt
Cc1cc(C(=O)COC(=O)c2ccc(O)cc2O)c(C)n1-c1ccccc1	-47.2%	-3.0%	-87.2*	-12.4%	?	-43.9%
O=C(CNC(=O)c1ccccc1F)N/N=C/c1cc(Br)ccc1OCc1ccccc1	-27.7%	0.4%	-0.7	-5.1%	29.2%	0.0%
COc1ccc(-n2c(-c3ccc(Br)cc3)c[n+]3c2SC(C)C3)cc1 (centres undefined)	-16.2%[15.4 µM]	-0.3%	-13.0	-3.3%	16.4%	-53.5%
Cc1cc(Nc2cccc(C(F)(F)F)c2)nc2ccc(NC(=O)c3cccc(Cl)c3)cc12	nt	-1.4%	nt	nt	nt	nt
CC1=NOC(=O)/C1=C\c1ccc(-c2ccccc2Br)o1	15.8µM*	17.8µM*	-9.4	-14.5%	7.6%	-59.4%
O=C1S/C(=C\C=C\c2ccco2)C(=O)N1c1ccccc1	27.9%[15.4 µM]	0.2%	?	-5.8%	-11.5%	-2.2%

Assay outcomes from PubChem.
